pAkt inh – inhibitors of Akt phosphorylation. AID 651550. activity change, % for hits at 50 µM. hit rate 0.32% among 360,000. Neuro2A IGF-stimulated pAkt S473 HTRF, 20 min; hits give low values; in the data active means activity change below about -80%; inconclusive means mostly about -51% to -80%; further: on the % scale 0 is the no-effect control and ±100 the full control effect
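Neuro2A cells in DMEM with 0.5% FBS, overnight at 37 deg C, given compound at single 50 µM final, then IGF (6 nM final) for 20 min at 37 deg C. Lysed; phospho-Akt Ser473 by HTRF after 24 h, 665/615 ratio.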
PI4K2A block – PI4K2A (human) kinase inhibition. Q9BTU6. purified PI4K2A, ADP-Glo luminescence, 1 h; hits give low values. activity change, negative = inhibition, % at 76.9 µM. hit rate 0.13% among 420,000. AID 1346378; in the data active means activity change below about -50%; inconclusive means mostly about -30% to -49%;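 further: -100% = wells without enzyme as full effect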
Target sequence (Q9BTU6 whole entry, looked up): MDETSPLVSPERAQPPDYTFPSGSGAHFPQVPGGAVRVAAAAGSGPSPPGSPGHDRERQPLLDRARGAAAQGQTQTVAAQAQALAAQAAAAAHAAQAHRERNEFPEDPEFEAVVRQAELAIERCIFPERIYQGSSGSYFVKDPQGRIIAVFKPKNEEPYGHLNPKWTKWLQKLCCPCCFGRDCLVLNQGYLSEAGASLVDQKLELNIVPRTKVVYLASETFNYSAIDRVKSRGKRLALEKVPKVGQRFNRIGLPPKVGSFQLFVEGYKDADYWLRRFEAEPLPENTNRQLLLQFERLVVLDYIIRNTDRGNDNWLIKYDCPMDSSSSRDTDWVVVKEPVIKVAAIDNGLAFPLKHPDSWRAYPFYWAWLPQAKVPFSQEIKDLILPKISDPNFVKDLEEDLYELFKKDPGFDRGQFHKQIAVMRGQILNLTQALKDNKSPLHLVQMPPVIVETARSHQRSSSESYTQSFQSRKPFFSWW
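Compounds are screened against recombinant PI4K2A using PI as substrate and ATP, the latter dispensed at 300 microM. Reactions run one hour at ambient temperature before ADP-Glo detection; full inhibition defined by wells lacking enzyme.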
D3 antag – blocks the human D3 dopamine receptor; max response, negative = inhibition, %; P35462; D3R cells, DiscoveRx beta-arrestin luminescence, antagonist mode; hits give low values; hit rate 2.5% among 360,000; AID 652054; in the data active means max response below about -50%; inconclusive means no clear call, values can overlap the other calls; further: on the % scale 0 is the no-effect control and ±100 the full control effect
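Cells plated overnight at 1500 cells/well, then exposed to library compounds with dopamine controls for 90 minutes at 37 degrees C. DiscoveRx reagent added for 30–60 minutes at room temperature; luminescence read, quantitative HTS format.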
D3 ag – D3 dopamine receptor (human) agonism; P35462; D3R DiscoveRx beta-arrestin cells, luminescence, 90 min; max activation, %; hit rate 0.58% among 410,000; AID 652048; in the data active means max activation above about 30%; further: 0% is about no effect
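Cells at 1500/well, incubated overnight, then treated with pinned compounds (dopamine as control) for 90 min at 37 degrees C. DiscoveRx reagent added for 30 - 60 minutes at room temperature; luminescence read.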
RGS4 inh – human RGS4 inhibition | Transcreener GDP fluorescence polarization, RGS4-accelerated GTP hydrolysis | Potency, µM (highest dose often 114 µM), without a hit: top-dose activity change, negative = inhibition, actives largely listed as inhibitors | hit rate 0.039% among 390,000 | AID 504845; active means well fitted inhibition curve with a large enough effect; inconclusive means small, poorly fitted or top-dose-only effect; inactive means no such curve, though single readings can be large or run the other way; further: potency means the concentration at half of the fitted maximal effect; on the % scale 0 is the no-effect control and ±100 the full control effect; nearly all actives have a fitted effect of over 75% in size
Target sequence (P49798 whole entry, looked up): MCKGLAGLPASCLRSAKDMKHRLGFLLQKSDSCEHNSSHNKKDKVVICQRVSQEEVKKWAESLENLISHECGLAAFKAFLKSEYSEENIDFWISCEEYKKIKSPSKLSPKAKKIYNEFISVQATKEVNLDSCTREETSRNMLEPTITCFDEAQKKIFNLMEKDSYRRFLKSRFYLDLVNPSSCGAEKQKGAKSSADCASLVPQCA
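MLSMR compounds (23 nl, pin-transferred) preincubated 10 min at room temperature with a 500nM (2x) first reagent, then RGS4 at 900nM (2x) plus Transcreener GDP mix added; fluorescence polarization (620/688 nm) read before and after 90 min at 30 °C.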
LDHA block – blocks human lactate dehydrogenase A. P00338. purified LDHA, NADH/diaphorase-resazurin fluorescence; hits give low values. activity change, % (values are at about 110 or 230 µM). hit rate 0.15% among 480,000. AID 1347041; in the data active means activity change below about -30%; inconclusive means mostly about -25% to -30%;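 further: plate controls were DMSO wells for no effect and wells without enzyme for full effect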
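Enzyme activity of human lactate dehydrogenase 5 (2 nM; 0.06 mM NADH, 0.2 mM pyruvate, 5 min, RT) is measured via a resazurin/diaphorase fluorescence readout of residual NADH.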
An asterisk follows results filed as active; i = inactive; ? = inconclusive; nt = not tested or not shown; [ ] = another dose, or the depositor's remark. Only some compounds are listed: those with a hit (about 2.8% of all), similar ones and a draw of the others.

SMILES	pAkt inh	PI4K2A block	D3 antag	D3 ag	RGS4 inh	LDHA block
O=C(NCc1ccccc1)c1ccc(-c2ccccc2C(F)(F)F)o1	i	2	-56*	-90	-21%	0
Cc1[nH]c2ccccc2c1C(=O)C(C)Oc1ccc(Cl)c2ccccc12 (stereo not drawn)	nt	nt	nt	nt	nt	1
CCc1ccc(NC(=O)CCC2=C(C)NS(=O)(=O)N=C2C)cc1	nt	nt	nt	nt	nt	-1
CCCCNC(=O)C1CC(c2ccc(C(F)(F)F)cc2)=NO1 (stereo not drawn)	i	-3	9	20	-7%	-2
COc1ccc(C(C)(NC(C)=O)c2nc(-c3cncnc3)cs2)cc1 (stereo not drawn)	i	2	-15	6	nt	-10
CC1CCN(C2=NC(=O)/C(=C/c3cccc(O)c3)S2)CC1	i	-4	-85*	-37	-34%	0
CC(=O)c1ccc(NC(=O)CSc2nc(=O)[nH]nc2C)cc1	nt	nt	nt	nt	nt	1
CN(C)CCCN(C(=O)CCSc1ccccc1)c1nc2cc3c(cc2s1)OCO3	i	2	-50*	-35	7%	-3
O=C(/C=C/c1ccccc1)N1CCN(CC(O)COc2ccccc2)CC1 (stereo not drawn)	i	3	-71*	-10	1%	-1
CCOc1ccc(OCCCCOc2cccc(Cl)c2)cc1	nt	nt	nt	nt	nt	-2
O=C(O)Cc1csc2ccccc12	-126%*	4	2	6	7%	-1
OCC1CCCN(C2CCN(Cc3nc(Cc4cccc(C(F)(F)F)c4)no3)CC2)C1 (stereo not drawn)	i	2	15	30*	3%	-2
CCCCn1nnnc1C(CC)N1CCN(C/C=C/c2ccccc2)CC1 (stereo not drawn)	i	-2	-68*	-16	nt	-5
Brc1ccc(CN2CCN(c3ccccn3)CC2)s1	i	-3	-8	68*	11%	-16
O=C(O)CSc1ccc(C(=O)/C=C/c2ccc3c(c2)OCCO3)cc1F	nt	nt	nt	nt	nt	1
O=C1C2CCCCN2C(=O)N1CCCCN1CCN(c2ccc(F)cc2)CC1 (stereo not drawn)	i	0	-92*	-12	51%	0
O=C(OCc1ccccc1)N1CCC2CC1c1cc(N3CCNCC3)ccc12 (stereo not drawn)	i	4	-15	-10	nt	-31*
CCc1nnc(NC(=O)C2CSC3(C)CCC(=O)N23)s1 (stereo not drawn)	i	-4	12	0	-1%	-7
COc1ccc(C[C@H]2CN3C(=NC[C@@H]3Cc3ccc(O)cc3)N2CCNC(=O)c2ccc(C)c(Br)c2)cc1	i	0	-98*	-67	0%	-10
O=C(NCCc1ccccc1)C1CCN(S(=O)(=O)c2cccc3nonc23)CC1	i	-3	32	-2	-5%	-4
O=C(C1CC1)N1CCN=C1SCc1ccccc1Cl	i	-3	-60*	-7	-1%	-1
O=C(O)CCN1CCc2ccccc21	i	-9	4	4	-31%	2
C[C@@H]1CN([C@H](C)CO)C(=O)CCCn2nncc2CO[C@@H]1CN(C)C(=O)Nc1ccc2c(c1)OCO2	i	-10	-60*	-10	nt	13
COc1ccc(COC(=O)C2=C(C)NC3=C(C(=O)CCC3)C2c2ccccc2Br)cc1 (stereo not drawn)	nt	nt	nt	nt	nt	-17
O=S(=O)(CS(=O)(=O)c1ccccc1)c1ccccc1	i	6	-10	-9	4%	-5
SMILES	pAkt inh	PI4K2A block	D3 antag	D3 ag	RGS4 inh	LDHA block
O=C(Nc1ncc2c(n1)-c1ccccc1CC2)c1ccc(F)cc1	-120%*	3	1	1	8%	-4
CCC1Nc2ncnc(N3CCc4ccccc4C3)c2N(Cc2ccc(Br)cc2)C1=O (stereo not drawn)	i	1	-84*	-23	nt	-6
CCOC(=O)Cc1csc(NC(=O)CN2CCCCC2)n1	i	-5	-55*	-8	19%	-5
c1ccc(-c2nc3ccccc3[nH]2)cc1	nt	-8	-94*	-26	23%	-6
O=C(/C=C/c1ccncc1)c1ccc2c(c1)OCCO2	i	1	-54*	2	?	-11
O=C(COc1ccccc1Cl)Nc1ccc2[nH]c(=O)[nH]c2c1	i	3	-61*	3	0%	-5
O=C(N/N=C/c1cc(Br)ccc1O)c1ccccc1Cl	i	3	19	3	-4%	3
O=C(Nc1ccc(N2CCOCC2)c(Cl)c1)c1ccc(F)cc1	i	1	19	-5	-8%	1
N#Cc1ccccc1CNc1ccccc1I	nt	nt	nt	nt	nt	7
COc1ccc(C2=NOC(Cn3nc(-c4ccccc4)cc3C(=O)NCc3cccc(Br)c3)C2)cc1 (stereo not drawn)	i	-3	33	34*	-7%	-3
N#Cc1cccnc1N1CCN(C(C(=O)O)c2c[nH]c3cc(CO)ccc23)CC1 (stereo not drawn)	nt	nt	nt	nt	nt	0
O=C(Nc1ccncc1)c1cc(-c2ccccc2)nc2ccccc12	i	4	132	4	nt	9
CCc1nn(CC(=O)N2CCN(c3ccc(OC)cc3)CC2)c(=O)c2cc3occc3n12	i	-3	8	34*	12%[11.4 µM]	-3
CC1CCN(CCC(=O)Nc2ccc(Br)cc2)CC1	i	-1	-76*	-36	-8%	-4
CCOc1ccc(-c2[nH]c3c(c2-c2ccc(OC)cc2)c(=O)[nH]c(=O)n3C)cc1OC	nt	nt	nt	nt	nt	-3
CNC(=O)c1nn(CC(=O)N(C)C2CCCCC2)c(=O)c2ccccc12	nt	nt	nt	nt	nt	0
O=C(c1cc(F)c(F)c(F)c1F)N1CCN(Cc2ccc3c(c2)OCO3)CC1	i	1	9	-3	16%	0
C=CCOc1ccc(C(=O)Nc2cccc(F)c2)cc1	nt	nt	nt	nt	nt	12
CCOc1ccccc1NC(=O)CSc1nc(N)c(C#N)cc1C#N	-96%*	-3	-6	0	11%	-6
Nc1c(CO)nnn1-c1ccccc1	i	3	-54*	-19	0%	-2
COc1ccc(S(=O)(=O)Nc2ccccc2Cl)cc1NC(=O)c1cccc(-n2cccc2)c1	nt	nt	nt	nt	nt	3
CCc1c(C2CC2)ncn1Cc1cccc(-c2ccccc2)c1	i	-5	-95*	-14	nt	4
O=C(CSc1ccc2ccccc2c1)c1ccc2c(c1)CCC2	nt	nt	nt	nt	nt	3
OC(COc1ccc2c(c1)CCC2)Cn1cnc2ccccc21 (stereo not drawn)	-123%*	1	-12	1	-13%	1
